{"source": "PubChem BioAssay (NCATS)", "key": {"[1]": {"target": "Cytochrome P450 3A4 (Homo sapiens) (UniProt P08684)", "sequence (P08684 whole entry, looked up)": "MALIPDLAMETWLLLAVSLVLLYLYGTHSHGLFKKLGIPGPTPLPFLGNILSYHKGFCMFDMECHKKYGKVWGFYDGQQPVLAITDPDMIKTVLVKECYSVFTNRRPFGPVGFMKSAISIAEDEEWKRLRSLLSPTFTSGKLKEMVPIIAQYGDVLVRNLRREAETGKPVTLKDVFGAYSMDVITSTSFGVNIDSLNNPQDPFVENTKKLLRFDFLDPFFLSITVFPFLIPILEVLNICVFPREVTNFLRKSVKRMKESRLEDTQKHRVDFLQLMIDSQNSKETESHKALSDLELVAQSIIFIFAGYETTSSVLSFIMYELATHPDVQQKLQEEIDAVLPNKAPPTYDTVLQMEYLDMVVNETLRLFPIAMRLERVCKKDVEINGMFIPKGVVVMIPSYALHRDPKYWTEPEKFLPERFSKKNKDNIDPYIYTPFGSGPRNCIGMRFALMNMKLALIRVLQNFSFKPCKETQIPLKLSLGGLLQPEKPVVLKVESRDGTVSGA", "experiment": "qHTS Assay for Inhibitors and Substrates of Cytochrome P450 3A4 (AID 884; active = well fitted curve in the direction sought with a large enough effect; an effect the other way counts as inactive or inconclusive; also: series mostly up to about 57 µM; nearly all actives have a fitted effect of over 50% in size)", "outline": "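Luminescent readout of luciferin produced by CYP3A4 (20 nM) dealkylation of Luciferin-PPXE, 25 uM (its KM). NADPH-driven reaction ran 60 min at RT after 10 min compound preincubation; data scaled to 57 uM ketoconazole as 100% inhibition.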"}, "[2]": {"experiment": "Confirmation and Secondary Assay for Modulators of Hemoglobin Beta Chain Splicing at IVS2 705 locus (AID 930; active = well fitted curve in the direction sought with a large enough effect; an effect the other way counts as inactive or inconclusive; also: series mostly up to about 46 µM)", "outline": "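HeLa IVS2-705 EGFP reporter cells, 500/well, compound 2 d at 37C; correct splicing yields fluorescent EGFP. Control: 500 nM antisense PNA. Read-out: total peak GFP intensity.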"}, "[3]": {"target": "Ubiquitin carboxyl-terminal hydrolase 1 (Homo sapiens) (UniProt O94782)", "sequence (O94782 whole entry, looked up)": "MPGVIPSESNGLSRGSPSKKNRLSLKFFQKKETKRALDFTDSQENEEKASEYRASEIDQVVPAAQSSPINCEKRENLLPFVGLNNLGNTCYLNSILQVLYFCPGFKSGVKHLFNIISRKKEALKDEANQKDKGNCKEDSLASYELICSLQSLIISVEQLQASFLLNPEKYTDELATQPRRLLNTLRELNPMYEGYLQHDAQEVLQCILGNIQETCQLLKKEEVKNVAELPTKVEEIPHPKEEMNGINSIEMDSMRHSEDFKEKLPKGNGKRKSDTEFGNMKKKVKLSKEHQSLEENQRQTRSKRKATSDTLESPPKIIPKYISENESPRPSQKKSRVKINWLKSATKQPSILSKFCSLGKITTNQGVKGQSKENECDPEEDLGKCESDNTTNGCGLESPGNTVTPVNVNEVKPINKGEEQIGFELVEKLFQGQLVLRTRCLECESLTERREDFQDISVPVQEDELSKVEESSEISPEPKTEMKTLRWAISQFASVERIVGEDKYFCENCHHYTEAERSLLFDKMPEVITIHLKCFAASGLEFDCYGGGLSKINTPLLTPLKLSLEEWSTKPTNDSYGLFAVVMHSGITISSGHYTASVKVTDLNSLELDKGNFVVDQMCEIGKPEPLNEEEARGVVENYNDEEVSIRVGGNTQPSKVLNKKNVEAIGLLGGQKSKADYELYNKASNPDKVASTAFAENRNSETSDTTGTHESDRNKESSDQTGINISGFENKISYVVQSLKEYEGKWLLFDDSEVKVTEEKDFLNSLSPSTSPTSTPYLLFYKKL", "experiment": "Inhibitors of USP1/UAF1: Pilot qHTS (AID 504865; active = well fitted curve in the direction sought with a large enough effect; an effect the other way counts as inactive or inconclusive;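 also: rhodamine fluorescence freed from ubiquitin-rhodamine substrate followed over time; top concentration of the series differs between compounds; nearly all actives have a fitted effect of over 35% in size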)", "outline": "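USP1/UAF1 complex at 1 nM preincubated 15 min at room temperature with compound, then Ub-Rho substrate added at 150 nM final. Fluorescence (480/540 nm) read kinetically in 50 mM HEPES pH 7.8, 0.5 mM EDTA, 1 mM TCEP, 0.1 mg/ml BSA, 0.01% Tween-20.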"}, "[4]": {"target": "Mitogen-activated protein kinase 10 (Mus musculus) (UniProt Q61831)", "experiment": "JNK3 AlphaScreen Assay (AID 530);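 also: kinase came from lysate of stimulated human HepG2 cells; series mostly up to about 57 µM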", "outline": "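Biotinylated GST-cJun(1-79) served as substrate for JNK3 in HepG2 lysates stimulated with IL-1beta and TNF-alpha. ATP was 10 uM final, pH 7.6. Ser73 phosphorylation was quantified by AlphaScreen (680 nm excitation).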"}, "[5]": {"experiment": "Confirmation and Secondary Assay for Modulators of Hemoglobin Beta Chain Splicing at IVS2 654 locus (AID 910; active = well fitted curve in the direction sought with a large enough effect; an effect the other way counts as inactive or inconclusive;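 also: per-well total GFP intensity by laser scanning cytometry after 2-day treatment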)", "outline": "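HeLa cells stably carrying EGFP interrupted by mutant beta-globin IVS2-654 intron (CMV-driven) were treated with compound for 2 days at 37C; corrected splicing was scored as total peak GFP intensity per well (488 nm excitation, 500-520 nm emission).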"}, "[6]": {"target": "Cytochrome P450 3A4 (Homo sapiens) (UniProt P08684)", "experiment": "qHTS Assay for Activators of Cytochrome P450 3A4 (AID 885; active = well fitted curve in the direction sought with a large enough effect; an effect the other way counts as inactive or inconclusive; also: nearly all actives have a fitted effect of over 65% in size)", "outline": "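CYP3A4 activity: Luciferin-PPXE O-dealkylation, 25uM substrate, 200mM KPO4, RT throughout. Read-out is luciferase luminescence; higher values reflect activation.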"}, "[7]": {"target": "3',5'-cyclic-AMP phosphodiesterase 4B (Homo sapiens) (UniProt Q07343)", "sequence (Q07343 whole entry, looked up)": "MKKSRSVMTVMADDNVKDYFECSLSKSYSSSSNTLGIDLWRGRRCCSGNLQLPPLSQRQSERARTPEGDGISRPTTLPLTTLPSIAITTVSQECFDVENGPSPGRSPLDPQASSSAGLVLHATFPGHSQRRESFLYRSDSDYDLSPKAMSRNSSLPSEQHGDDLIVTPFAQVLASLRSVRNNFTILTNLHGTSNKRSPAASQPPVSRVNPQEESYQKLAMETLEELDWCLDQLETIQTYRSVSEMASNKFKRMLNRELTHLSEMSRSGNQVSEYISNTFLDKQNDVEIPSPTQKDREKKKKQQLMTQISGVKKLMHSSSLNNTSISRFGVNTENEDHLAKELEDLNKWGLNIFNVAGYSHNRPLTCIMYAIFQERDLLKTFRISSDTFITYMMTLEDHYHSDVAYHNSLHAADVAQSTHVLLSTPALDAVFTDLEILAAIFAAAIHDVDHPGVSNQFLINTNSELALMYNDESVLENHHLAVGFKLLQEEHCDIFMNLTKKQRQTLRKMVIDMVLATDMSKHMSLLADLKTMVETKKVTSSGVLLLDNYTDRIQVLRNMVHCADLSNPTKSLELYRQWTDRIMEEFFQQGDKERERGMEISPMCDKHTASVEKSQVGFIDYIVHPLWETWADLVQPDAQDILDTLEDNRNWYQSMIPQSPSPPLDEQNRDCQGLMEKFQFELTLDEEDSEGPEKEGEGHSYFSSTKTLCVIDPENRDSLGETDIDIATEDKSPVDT", "experiment": "qHTS Assay for Inhibitors of PDE-IV (AID 607; active = well fitted activation curve with a large enough effect in the main read-out, with a control signal flat, not every such curve was filed as active)", "outline": "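ACTOne HEK293 cells carry a modified cAMP-gated CNG channel and express endogenous PDE4; plated 1000 cells/well, compounds up to 22.9 uM final. Membrane-potential dye fluorescence (ex 535/em 590) was read; parental cells received 10 uM forskolin + 100 uM RO 20-1724.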"}}, "note": "Records with an inconclusive call do not appear. Entries that show only a call come without a potency. Activity calls are given as the source filed them. Unless noted, calls follow the shape of the dose curve; as a rule, active = well fitted curve in either direction with a large enough effect (not every such curve was filed as active); inconclusive = small, poorly fitted or top-dose-only effect, or another doubt; inactive = flat fitted curve, though single readings scatter.", "data": [{"smiles": "COC(=O)C1OC(=O)C2OC23[C@]2(C)C(OC(C)=O)CC4C(C)(C)C(=O)CC[C@]4(C)C2CC[C@@]13C", "note": "(stereo partly drawn)", "values": [{"measurement": "Potency", "setting": "[1]", "result": "inactive"}, {"measurement": "outcome", "setting": "[2]", "result": "inactive"}, {"measurement": "Potency", "setting": "[3]", "result": "inactive"}]}, {"smiles": "CCC/C=C(\\CCC)C(NC(=O)c1ccco1)c1ccc(C(=O)OC)cc1", "note": "(stereo not drawn)", "values": [{"measurement": "outcome", "setting": "[4]", "result": "inactive"}]}, {"smiles": "COc1cc(C2c3cc4c(cc3C(OC3OC5COC(C)O[C@@H]5C(O)C3O)C3COC(=O)C23)OCO4)cc(OC)c1O", "note": "(stereo partly drawn)", "values": [{"measurement": "outcome", "setting": "[5]", "result": "inactive"}, {"measurement": "outcome", "setting": "[2]", "result": "inactive"}, {"measurement": "Potency", "setting": "[3]", "result": "inactive"}]}, {"smiles": "CCCN1CC(CSC)C[C@H]2c3cccc4[nH]cc(c34)C[C@H]21", "note": "(stereo partly drawn)", "values": [{"measurement": "Potency", "setting": "[6]", "result": "inactive"}, {"measurement": "outcome", "setting": "[5]", "result": "inactive"}, {"measurement": "outcome", "setting": "[2]", "result": "inactive"}, {"measurement": "Potency", "setting": "[3]", "result": "inactive"}]}, {"smiles": "NCC1O[C@H](O[C@@H]2C(O)[C@H](O[C@H]3OC(CO)C(O)C(N)C3O)[C@@H](N)C[C@H]2N)[C@@H](N)CC1O", "note": "(stereo partly drawn)", "values": [{"measurement": "outcome", "setting": "[2]", "result": "inactive"}, {"measurement": "Potency", "setting": "[3]", "result": "inactive"}]}, {"smiles": "COC(=O)[C@@]1(Cc2ccccc2)[C@H]2c3cc(C(=O)N4CCCC4)n(CCO)c3C[C@H]2CN1C(=O)c1ccccc1", "values": [{"measurement": "outcome", "setting": "[4]", "result": "inactive"}]}, {"smiles": "CNC1C(O)C(O[C@H]2C(O)[C@@H](OC3OC(CN)=CCC3N)[C@H](N)C[C@@H]2N)OC[C@]1(C)O", "note": "(stereo partly drawn)", "values": [{"measurement": "outcome", "setting": "[2]", "result": "inactive"}, {"measurement": "Potency", "setting": "[3]", "result": "inactive"}]}, {"smiles": "COc1ccc2nc3c(c(-c4ccccc4)c2c1)CCC3", "values": [{"measurement": "outcome", "setting": "[4]", "result": "inactive"}]}, {"smiles": "CCCC[C@@H]1C[C@H]1C(NC(=O)c1ccccc1)c1ccc(C(F)(F)F)cc1", "note": "(stereo partly drawn)", "values": [{"measurement": "outcome", "setting": "[4]", "result": "inactive"}]}, {"smiles": "CCCC[C@H]1C[C@@H]1[C@@H]1N(C(C)=O)[C@H](c2cccc(OC)c2)CC12CC2", "values": [{"measurement": "outcome", "setting": "[4]", "result": "inactive"}]}, {"smiles": "COC(=O)C1(Cc2ccccc2)C=C2C(=C(c3ccccc3)C(=O)C2C)CN1", "note": "(stereo not drawn)", "values": [{"measurement": "outcome", "setting": "[4]", "result": "inactive"}]}, {"smiles": "CCc1c2c(nc3ccc(OC)cc13)OC(CC)C2", "note": "(stereo not drawn)", "values": [{"measurement": "outcome", "setting": "[4]", "result": "inactive"}]}, {"smiles": "OC1C=C2CCN3Cc4cc5c(cc4C(C1O)C23)OCO5", "note": "(stereo not drawn)", "values": [{"measurement": "outcome", "setting": "[5]", "result": "inactive"}, {"measurement": "outcome", "setting": "[2]", "result": "inactive"}, {"measurement": "Potency", "setting": "[3]", "result": "inactive"}]}, {"smiles": "COC(=O)[C@@]1(Cc2ccc(F)cc2)[C@H]2c3cc(C(=O)N(C)C)n(CCSCCO)c3C[C@H]2CN1C(=O)c1ccccc1", "values": [{"measurement": "outcome", "setting": "[4]", "result": "inactive"}, {"measurement": "outcome", "setting": "[7]", "result": "inactive"}]}, {"smiles": "COC(=O)Cn1c(C(=O)N(C)C)cc2c1C[C@H]1CN(C(=O)c3ccccc3)[C@@](Cc3ccc(F)cc3)(C(=O)OC)[C@@H]21", "values": [{"measurement": "outcome", "setting": "[4]", "result": "inactive"}, {"measurement": "outcome", "setting": "[7]", "result": "inactive"}]}, {"smiles": "COC(=O)[C@@]1(Cc2ccc(OC)cc2)[C@H]2c3cc(C(=O)N4CCCC4)n(Cc4ccc(S(C)(=O)=O)cc4)c3C[C@H]2CN1C(=O)c1ccccc1", "values": [{"measurement": "outcome", "setting": "[4]", "result": "inactive"}, {"measurement": "outcome", "setting": "[7]", "result": "inactive"}]}, {"smiles": "COC(=O)[C@@]1(Cc2ccc(OC)cc2)[C@H]2c3cc(C(=O)N4CCCC4)n(CCO)c3C[C@H]2CN1C(=O)c1ccccc1", "values": [{"measurement": "outcome", "setting": "[4]", "result": "inactive"}, {"measurement": "outcome", "setting": "[7]", "result": "inactive"}]}, {"smiles": "COC(=O)[C@@]1(Cc2ccc(OC)cc2)[C@H]2c3cc(C(=O)N4CCCC4)n(C[C@H](O)CO)c3C[C@H]2CN1C(=O)c1ccccc1", "values": [{"measurement": "outcome", "setting": "[4]", "result": "inactive"}, {"measurement": "outcome", "setting": "[7]", "result": "inactive"}]}, {"smiles": "COC(=O)[C@@]1(Cc2ccc(OC)cc2)[C@H]2c3cc(C(=O)N4CCCC4)n(CCc4c[nH]c5ccccc45)c3C[C@H]2CN1C(=O)c1ccccc1", "values": [{"measurement": "outcome", "setting": "[4]", "result": "inactive"}, {"measurement": "outcome", "setting": "[7]", "result": "inactive"}]}, {"smiles": "COC(=O)[C@@]1(Cc2ccccc2)[C@H]2c3cc(C(=O)N(C)C)n(CCSCCO)c3C[C@H]2CN1C(=O)c1ccccc1", "values": [{"measurement": "outcome", "setting": "[4]", "result": "inactive"}, {"measurement": "outcome", "setting": "[7]", "result": "inactive"}]}, {"smiles": "COC(=O)Cn1c(C(=O)N(C)C)cc2c1C[C@H]1CN(C(=O)c3ccccc3)[C@@](Cc3ccc(OC)cc3)(C(=O)OC)[C@@H]21", "values": [{"measurement": "outcome", "setting": "[4]", "result": "inactive"}, {"measurement": "outcome", "setting": "[7]", "result": "inactive"}]}, {"smiles": "CCCC[C@@H]1C[C@H]1C(NC(=O)c1ccccc1)c1ccc(C(=O)OC)cc1", "note": "(stereo partly drawn)", "values": [{"measurement": "outcome", "setting": "[4]", "result": "inactive"}]}, {"smiles": "COC(=O)[C@@]1(Cc2ccc(OC)cc2)[C@H]2c3cc(C(=O)N(C)C)n(CCF)c3C[C@H]2CN1C(=O)c1ccccc1", "values": [{"measurement": "outcome", "setting": "[4]", "result": "inactive"}, {"measurement": "outcome", "setting": "[7]", "result": "inactive"}]}, {"smiles": "COC(=O)[C@@]1(Cc2ccc(F)cc2)[C@H]2c3cc(C(=O)N4CCCC4)n(CCc4c[nH]c5cc(F)ccc45)c3C[C@H]2CN1C(=O)c1ccccc1", "values": [{"measurement": "outcome", "setting": "[4]", "result": "inactive"}, {"measurement": "outcome", "setting": "[7]", "result": "inactive"}]}, {"smiles": "C[C@@H](C(=O)NCc1ccc(C(F)(F)F)nc1)[C@H]1C[C@]1(C)[C@H](NC(=O)OCc1ccccc1)c1ccccc1", "values": [{"measurement": "outcome", "setting": "[4]", "result": "inactive"}, {"measurement": "outcome", "setting": "[7]", "result": "inactive"}]}, {"smiles": "Cc1ccc(CNC(=O)[C@H](C)[C@H]2C[C@]2(C)[C@H](NC(=O)OCc2ccccc2)c2ccccc2)o1", "values": [{"measurement": "outcome", "setting": "[4]", "result": "inactive"}, {"measurement": "outcome", "setting": "[7]", "result": "inactive"}]}, {"smiles": "COC(=O)[C@@]1(Cc2ccc(F)cc2)[C@H]2c3cc(C(=O)N4CCCC4)n(C[C@H](O)CO)c3C[C@H]2CN1C(=O)c1ccccc1", "values": [{"measurement": "outcome", "setting": "[4]", "result": "inactive"}, {"measurement": "outcome", "setting": "[7]", "result": "inactive"}]}, {"smiles": "Cc1ccc(CNC(=O)[C@H](C)[C@H]2C[C@]2(C)[C@H](NC(=O)OCc2ccccc2)c2ccccc2)c(F)c1F", "values": [{"measurement": "outcome", "setting": "[4]", "result": "inactive"}, {"measurement": "outcome", "setting": "[7]", "result": "inactive"}]}, {"smiles": "COC(=O)[C@@]1(Cc2ccc(F)cc2)[C@H]2c3cc(C(=O)N4CCCC4)n(CCSCCO)c3C[C@H]2CN1C(=O)c1ccccc1", "values": [{"measurement": "outcome", "setting": "[4]", "result": "inactive"}, {"measurement": "outcome", "setting": "[7]", "result": "inactive"}]}, {"smiles": "COC(=O)[C@@]1(Cc2ccc(F)cc2)[C@H]2c3cc(C(=O)N(C)C)n(CCF)c3C[C@H]2CN1C(=O)c1ccccc1", "values": [{"measurement": "outcome", "setting": "[4]", "result": "inactive"}, {"measurement": "outcome", "setting": "[7]", "result": "inactive"}]}, {"smiles": "COC(=O)[C@@]1(Cc2ccc(OC)cc2)[C@H]2c3cc(C(=O)N(C)C)n(Cc4cc(C)n(C)n4)c3C[C@H]2CN1C(=O)c1ccccc1", "values": [{"measurement": "outcome", "setting": "[4]", "result": "inactive"}, {"measurement": "outcome", "setting": "[7]", "result": "inactive"}]}, {"smiles": "COC(=O)[C@@]1(Cc2ccc(OC)cc2)[C@H]2c3cc(C(=O)N(C)C)n(CCO)c3C[C@H]2CN1C(=O)c1ccccc1", "values": [{"measurement": "outcome", "setting": "[4]", "result": "inactive"}, {"measurement": "outcome", "setting": "[7]", "result": "inactive"}]}, {"smiles": "COC(=O)[C@@]1(Cc2ccc(OC)cc2)[C@H]2c3cc(C(=O)N(C)C)n(Cc4cccc5ccccc45)c3C[C@H]2CN1C(=O)c1ccccc1", "values": [{"measurement": "outcome", "setting": "[4]", "result": "inactive"}, {"measurement": "outcome", "setting": "[7]", "result": "inactive"}]}, {"smiles": "C[C@@H](C(=O)N[C@@H](CO)Cc1ccccc1)[C@H]1C[C@]1(C)[C@H](NC(=O)OCc1ccccc1)c1ccccc1", "values": [{"measurement": "outcome", "setting": "[4]", "result": "inactive"}, {"measurement": "outcome", "setting": "[7]", "result": "inactive"}]}, {"smiles": "COc1ccc(NC(=O)CCCCC#Cc2ccccc2)cc1", "values": [{"measurement": "outcome", "setting": "[4]", "result": "inactive"}, {"measurement": "outcome", "setting": "[7]", "result": "inactive"}]}, {"smiles": "COC(=O)[C@@]1(Cc2ccc(OC)cc2)[C@H]2c3cc(C(=O)N4CCCC4)n(Cc4ccc(OC)c(OC)c4)c3C[C@H]2CN1C(=O)c1ccccc1", "values": [{"measurement": "outcome", "setting": "[4]", "result": "inactive"}]}]}
